The supplement of paper PMC12632987

These binders were tested against GABARAPL2, P60520 (assay: median log2 fold change of GCK-ALFA target abundance (FLAG IP / Myc IP barcode read proportion) (log2 ratio); each designed protein is fused to an ALFA-tag nanobody in HEK293 cells to bring the named protein to FLAG-tagged glucokinase (GCK); Myc marks an untargeted standard; higher = target protein stabilised (more abundant)). Settings: target protein: 3xFLAG-MCP-GCK-ALFA reporter; HEK293 landing pad (RPLP).
Chain of GABARAPL2, P60520 (P60520 whole entry, the tested form may be a part): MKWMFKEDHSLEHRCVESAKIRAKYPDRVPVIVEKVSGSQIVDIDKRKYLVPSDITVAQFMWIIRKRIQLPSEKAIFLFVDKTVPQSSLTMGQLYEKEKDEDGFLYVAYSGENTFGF
Summary of the method: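 Sequencing of reverse-transcribed, amplified circular RNA barcodes from anti-FLAG and anti-Myc immunoprecipitates provided the readout for an ALFA-nanobody-fused binder library recombined into HEK293 landing-pad cells. Those cells were induced with 2 μg mL^−1 doxycycline, transfected with a plasmid expressing a FLAG-tagged target and a Myc-tagged standard, and lysed after 48 h. Target abundance is the per-binder median log2 ratio of FLAG to Myc barcode read proportions. Only barcodes at a proportion of ≥10^−7 in both replicates and binders with ≥3 barcodes per replicate were kept, with a 10^−6 pseudocount added before the two replicates were pooled.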

Row | Binder | median log2 fold change
1 | GBRAPL2_128_7281 (protein) MKLVTIDIDVENEEEYELVKKVLDEIIEKGSPEVADLADAAKDMLEESKKEGFKEKVSVADILSDEEAEELKKLFEELAKKYGEEKVNKHIELEIDDLPP | -0.33
2 | GBRAPL2_128_7297 (protein) MKLVEIDIDINNEEEAKLVIEVLEEIAKEGSEEVKKLAEAAKDLAESLAEEGYGEKGTVVDILSEEDAKELKELYEKLSKKYGKEKIEKRIKLEVDDIPP | -0.194
3 | GBRAPL2_128_7289 (protein) MKLVTLDIDIENEEEFKLAKKVLEELAKKGSPAVADLANAALDMVEEAEKDGYNEKVSVADILSEEDAEELKKLLEELAKKYGEEKVKKIIKLEIDELPP | -0.0985
4 | GBRAPL2_151_7302 (protein) SWKEKIIKALEEAAKIAEEAVEKLSESQELEKTEFELIAGGLDALRALIEETDDEEEIRRLARRAAELTKDGAEIAKKLGLEEEAEKFEKRAKELEELAE | 0.2
5 | GBRAPL2_128_7278 (protein) MKLVEIDIDIKNEEEYELAKKVLKRIAEEGSPEVSKLADAALDLVEENKEEGFKYSRTVVDILSEEDAEELKELFEKLAEEYGKEKVEKVIKLEIDDIPP | 0.112
6 | GBRAPL2_128_7291 (protein) MKLVEISVKVENEEEYELAKKVLSDIAEKSSPEVAKLADAARDMLEENKEEGYNVGVTVADILSEEQAEELRKLFEEVAKEYGKEKVEKIIELTVDDLPP | 0.0557
7 | GBRAPL2_128_7285 (protein) MKLVTIDIKVENEEEYELAKKVLDEIAEEGSPAVAKLADAARDMLESEKEEGFKDGVSVADILSDEEAEELKELYEKLAEKYGKEKVNKIIELTVDDLPP | -0.134
8 | GBRAPL2_128_7284 (protein) MKLVEIDITVKNEEEYELVLKVLTEIAERGSPAVAKLADAAKDMVEEEKKEGFKDGVTVADVLSDEDAAELKALYEELAEKYGKEKVNKHIKLTVDDLPP | -0.0335
9 | GBRAPL2_128_7293 (protein) MKIVEVDIEIKNEEEAEKVKAAFDEIAERGSPAVAKLADAAKDMAESLLEDGFDEKGTVVDVLSDEDAAELRELYEELAKEYGEEFMNENIKLTIDDIPP | -0.421
10 | GBRAPL2_128_7294 (protein) MKIVEIDLDIKNEEEANLAKEILKEIAAKSSEKVKDLMDAAIDMVESLEEDGYDEKATVVDVLSEEDAEELKKLYEEEAKKYGEEKVNKIIKLEISDIPP | 0.042
11 | GBRAPL2_128_7274 (protein) MKIVEIDIDIKNEEQYELALEVLDRIAANSSPAVADLADAARDLAESAKEEGFDENVSAVDVLSDEDAAELQAIYDEIAAELGEEKVNSVVKLTIDPLEP | -0.506
12 | GBRAPL2_128_7280 (protein) MKLVEISVTVENEEEYELAKKVLTEIAEKGSPEVAKLADAALDLVESNKEDGFDEAVVAVDILSEEDAEELKELYEELAEKYGKEKVEKVIQVEVDDIPP | -0.794
13 | GBRAPL2_128_7296 (protein) MKIVEIDIDVENEEEAELVLEILEEISKKSSPEVKKLMDAAKDMVESLKEDGYDEKATVVDILSEEDAKELEELYKEEAKKYGEEKVKKIIKLEIDEIPP | -0.305
14 | GBRAPL2_128_7287 (protein) MKLVTIDITIENEEEYELAEKVLEELARRGSPAVADLADAALDMVRSAKEDGYNENVAVTDILSPEDAAELKALLEELAKEYGEEKVNRIIKLEVDDIPP | -0.633
15 | GBRAPL2_128_7276 (protein) KKIVSIDVDLKDEESYELALKILEEIAEKSSPKVKELAEAAKDLAEAAKEEGFGETVTAVDILSDEEVEELKKIYAEIKKKYGEEKVNSVVKIEIDELKP | -0.258
16 | GBRAPL2_128_7288 (protein) MKLVTLDVDVEDEEEYELALEVLTRLAERGSPAVARLADAARDMVEEAKEEGYDEEVAVTDILSEEDAEELRALYEELAAELGAERVSRVIRLEVDDLPP | -0.203

Row | Binder | median log2 fold change
17 | GBRAPL2_128_7292 (protein) MKLVEIDLDIKNEEEYELAKKVLTELARESSPAVADLANAALDMVEEAKKDGFKDKYVVADVLSPEDAAELEALFNRLAERYGAEKVRKVIQLEVSDIPP | -0.166
18 | GBRAPL2_151_7304 (protein) GWKEEAIKALEKAAKAAEEAAAALPESQELERTELELLAGGFEADAILIEETDDEEEIKRLVKEAAERAEDAAKLAKKLGLEEQAKKLEKIAKELKKLAK | 0.0343
19 | GBRAPL2_128_7275 (protein) MKIVEIDVDIKNEEQYNLALEILDEIAENSSPAVADLADAAKDLAESSKERGFDENVTAVDVLSEEDAEELRRIYEEIAEKLGREKVESVVRLEISDLEP | -0.585
20 | GBRAPL2_128_7295 (protein) MKIVEIDIDIKNEEEAELVKEIFKEIAEKSSPEIKKLMDAAIDMVESLKEDGYDEKGTVVDILSKEDAEELKKLYEEEAEKYGKEKVEKIIKLEISDIPP | -0.663
21 | GBRAPL2_151_7300 (protein) EWKEEAIKALEEAAKIAEEAVEKLDESQELEKTEFELIAGGLDALKALIEETDDEEKIREYVKRGAELVKDAAKIAKELGLEEEAKKFEKLAKKLEELSK | 0.271
22 | GBRAPL2_151_7303 (protein) GWKEEAIKALEEAAKAAEEAAKALSPEHELERTELELLAGGFEADAILIEETDDEEEIKRLVKEAAEMAKDAAKLAKKLGLEKEAKKLEKIAEKLKKLAE | 0.179
23 | GBRAPL2_128_7286 (protein) MKLVEIDIDIKNKEEYELAKAVLDDIAKNSSPKVAKLADAAKDMAEEAAKEGYKEKVTVADILTDEEAEELKKLLEELKEKYGKEKVEKVIKLTVDDLPP | -0.551
24 | GBRAPL2_128_7283 (protein) MKLVEIDITVKNEEEYKLAKEVLKEIAEKGSPAVAKLADAALDMLESEKEEGFKDGVTVADILTEEEAEELKKLYEELAKKYGEEKVKKIIELTVDDIPP | -0.458
25 | GBRAPL2_128_7273 (protein) MYLVEIDIDVKDEESYNLAVEILDEIAKNSSEKVKDLAEAARDMAEIAYENGFDEKVVVVDIVSEEEAEELKKIYEEIKKKKGEEKVNSVVELEIDEVEP | -0.586
26 | GBRAPL2_128_7279 (protein) MKIVEIDIDVENEEEYKLAKEVLEKIAEEGSPEVAKLADAALDLVEENEEDGFDEKFTAVDILSEEDAEELKELFEELAEKLGKEKVEKVIKLEIDDIPP | -0.539
27 | GBRAPL2_128_7290 (protein) MKLVTIDVTIKNEEEYNLAVKVLKELAEKGSPKVADLADAARDMVEEAKKEGYNENVSVADILSEEDAEELKKLYEELAKKYGEEKVKSIIKLTIDDIPP | -0.128
28 | GBRAPL2_128_7282 (protein) MKLVTIDVTVENEEEYNLAVEVFDEIIEEGSEKVADLADAAKDMLESSKENGYKENVSVADILSDEDAEELRELFEELAKKYGEEKVKKIIELTIDDLPP | -0.381
29 | GBRAPL2_151_7301 (protein) SWKEEAIKALEEAAKIAEEAVEKLSEEQELEKTEFELIAGGMDALKALIEETDDEELIKKYVERGAELVKDAAEIAKELGLEELAKKFEKLAKELEKLSK | 0.0733
30 | GBRAPL2_128_7298 (protein) MKLVEIDIDIENEEEAKLVLEILDEIAKRGSPEVKKLADAAKDLAESLAESGYGEKGTVVDILSEEDAEELKKLYEELAKEYGEEKVKKRIKLEVDDIPP | -0.397
31 | GBRAPL2_151_7305 (protein) SEKEKAIELLEEAAKAAEEAIKKLSEEQELAKTEFELIAGGLEALAILVEETDDEEEIKRLIKEAAELTEDAAKLAEELGLEEEAKKLKEISKELKKLAE | -0.356
32 | GBRAPL2_128_7299 (protein) MKLVEIDITIENKEEAELVKKILEEIAKKGSEEVKKLADAAKDLAETLAEEGYGEKGTVVDILSDEDAEELKKLYEELAEKYGKEKVEKRIKLEVDDIPP | -0.468
